Activity calls are given as the source filed them. Rule for the calls: active = hit-call score of the fitted dose curve at least 0.9, where 1 is the maximum; inactive = score below 0.9.
read-out: Bcl-2 (BID) gene, BID (gene 637); test: LTEA_HepaRG_BID: Life Technologies and Expression Analysis (LTEA) Assay for Bcl-2 (BID) gene using HepaRG (AID 2283476); conditions: mRNA level, 48 h; actives raise or lower the signal
Protocol: LTEA_HepaRG is a cell based, multiplexed-readout assay that uses HepaRG, a human liver cell line, with measurements taken at 48 hours after chemical dosing on a 96-well plate.LTEA_HepaRG_BID is one of 102 assay component(s) measured in the LTEA HepaRG cell culture assay. It is a marker of Cell proliferation, survival, death.Data from the assay component LTEA_HepaRG_BID was analyzed into 1 endpoint. This assay endpoint, LTEA_HepaRG_BID, was analyzed with bidirectional fitting relative to DMSO as the negative control and baseline of activity. Using a type of inducible reporter, measures of mRNA induction for gain or loss-of-signal activity can be used to understand regulation of transcription factor activity. To generalize the intended target to other relatable targets, this assay endpoint is annotated to the cell cycle intended target family, where the subfamily is Cell proliferation, survival, death.
A total of 1060 chemcials from the ToxCast library were tested in eight-point concentration-response experiments. Cell culture and cytotoxicity assays were conducted at Thermo Fisher Scientific's Custom Services facility (Madison, WI). A single lot of human HepaRG cells (Thermo Fisher Scientific, Frederick, MD) was used for the cell culture experiments. 96-well format collagen type I coated plates of human HepaRG cells were prepared using established methods. Briefly, cryopreserved HepaRG cells were thawed, plated at a density of approximately 100,000 cells/well in HepaRG Thaw, Plate, and General Purpose media (HPRG770, Thermo Fisher Scientific), and incubated for 48 hours. 0.5% DMSO was selected as vehicle control to balance the requisite need of DMSO in HepaRG cultures to maintain differentiation (for example, baseline metabolism, proportions of hepatocytes vs. cholangiocytes), while enabling further hepatic receptor pathway activation (for example, PXR and CAR) in response to chemical exposure. 48 hours after plating, the culture medium was replaced with HepaRG Serum-Free Incudtion Media. Cells were exposed to each test chemical in duplicate and maintained in CO2 incubators for another 48 hours. Chemical plates were thawed to room temperature and 200x concentrations of treatment groups were prepared. 8-point conentration-reponse curves were made with the highest exposure at 100 uM, followed by half-log dilutions, all in 0.5% DMSO. Each test plate contained variouse controls, induction positive controls (1mM phenobarbital), cytotoxicity positive controls ([…] aflatoxin B1), vehicle controls (0.5% DMSO), and total lysis controls (0.5% DMSO). Cell morphology images were taken using an Essen IncuCyte FLR automated microscope, with six 96-well plates imaged in about 24 minutes. Images were captured and exported and JPEG files. Spent culture media was transfered to black-well plates for the LDH assay, and remaining media was sorted at -80 C for later use. Cells were treated with RLT buffer and frozen until shipped for gene expression analysis. Total RNA was isolated from the cell suspension in 75 uL of Buffer RLT (Qiagen, Germantown, MD 20874) by Quintiles/Expression Analysis (Durham, NC) using a custom isolation procedure. Total RNA from each plate well was transferred to a preamplification plate. Fluidigm's 96.96 Dynamic ArrayTM (Fluidigm, Amsterdam, the Netherlands) technology was used for gene expression analyses by quantitative reverse transcription polymerase chain reaction (qRT-PCR, performed by Quintiles/Expression Analysis, Durham, NC)89. Standard TaqManTM Assays (Applied Biosystems/ThermoFisher Scientific, Foster City, CA) were used to assess the expression of 93 genes selected based on their selectivity and sensitivity to important hepatic receptors known to be modulated by environmental chemicals; importance in human hepatocyte functionality; and hepatotoxicity. […]

Row | Structure (SMILES) | outcome | AC50
1 | CC(CO)OC(C)CO (stereo not given) (tested in a mixture with another compound) | inactive | –
2 | CC1=C(/C=C/C(C)=C/C=C/C(C)=C/CO)C(C)(C)CCC1 | inactive | –
3 | CC1(C)NC(=O)NC1=O | inactive | –
4 | CCOC(=O)C(C)(C)Oc1ccc(Cl)cc1 | inactive | –
5 | CC(=O)OCCOCCOCCOC(C)=O | inactive | –
6 | CC(=O)Oc1ccccc1C(=O)O | inactive | –
7 | C[Si]1(C)O[Si](C)(C)O[Si](C)(C)O[Si](C)(C)O1 | inactive | –
8 | CC(C)(C)c1cc(O)c(C(C)(C)C)cc1O | – | 84.3 µM (active)
9 | CC(=O)OC/C=C(\C)CCC=C(C)C | inactive | –
10 | Cc1ccc2ncccc2c1 | inactive | –
11 | Cc1cc(=O)[nH]c(=S)[nH]1 | inactive | –
12 | Cc1cccc(C)c1O | inactive | –
13 | Cc1cccc(Nc2cc(Cl)nc(SCC(=O)O)n2)c1C | – | 0.276 µM (active)
14 | CCc1c(C(=O)NN2CCCCC2)nn(-c2ccc(Cl)cc2Cl)c1-c1ccc(Br)cc1 | inactive | –
15 | FC(F)(F)C(F)(F)C(F)(F)C(F)(F)C(F)(F)C(F)(F)CCI | inactive | –
16 | Cc1ccc(N(C)C)cc1 | inactive | –
17 | O=C(N[C@@H](Cc1ccccc1)[C@@H](O)C(=O)N1C[C@@H](O)[C@@H](O)C1)c1cc2cc(Cl)ccc2[nH]1 | inactive | –
18 | C[C@]12C=CC(=O)C=C1CC[C@@H]1[C@@H]2C(=O)C[C@@]2(C)[C@H]1CC[C@]2(O)C(=O)CO | inactive | –
19 | COc1ccc2c(c1)c(CC(=O)O)c(C)n2C(=O)c1ccc(Cl)cc1 | inactive | –
20 | OC[C@@H](O)[C@@H](O)[C@H](O)[C@H](O)CO | inactive | –

Row | Structure (SMILES) | outcome | AC50
21 | Cc1oc(-c2ccccc2)nc1CCOc1cccc2c1ccn2CCC(=O)O | inactive | –
22 | CN[C@H]1CC[C@@H](c2ccc(Cl)c(Cl)c2)c2ccc(S(N)(=O)=O)cc21 | inactive | –
23 | CCCCN(CCCC)CCCC | inactive | –
24 | COc1cc(C=O)ccc1O | inactive | –
25 | C1CCC(SSC2CCCCC2)CC1 | inactive | –
26 | NC(=O)Cn1c(=O)cc(CCN2CCN(c3nccc4sccc34)CC2)c2ccc(F)cc21 | inactive | –
27 | c1cc(-c2ccncc2)ccn1 | inactive | –
28 | CC(=O)C(C)=CC1C(C)=CCCC1(C)C (stereo not given) | inactive | –
29 | CNC(=O)[C@H]1O[C@@H](n2cnc3c(NCc4cc(Cl)ccc4OCc4cc(C)no4)ncnc32)[C@H](O)[C@@H]1N | inactive | –
30 | Cc1ccc(C)c(C)c1 | inactive | –
31 | COc1cc(S(=O)(=O)O)c(C)cc1N=Nc1c(O)ccc2cc(S(=O)(=O)O)ccc12 | inactive | –
32 | O=C(O)Cc1ccccc1Nc1c(Cl)cccc1Cl | inactive | –
33 | Cc1nc(-c2ccc3c(c2)CCN(CCC2CCC(NC(=O)/C=C/c4ccc(F)cc4)CC2)CC3)no1 (stereo not given) | inactive | –
34 | CCCCCCCCCCCCCCCC | inactive | –
35 | Cc1cc(NC(=O)C(=O)O)cc(C)c1Oc1ccc(O)c2c1CCC2 | inactive | –
36 | CCCCCCC(=O)OCC | inactive | –
37 | Cc1ccc(C)c(O)c1C | inactive | –
38 | NCCO | inactive | –
39 | CCCCCCOCCO | inactive | –
40 | CC1(C)CC(N=C=O)CC(C)(CN=C=O)C1 (stereo not given) | inactive | –

— PubChem BioAssay (EPA / NIEHS)
